About 8,800 targets were measured; listed, in parts, are those with a hit and a random draw of the rest. About 0.5% of all pairs of compound and target were hits. Values without a mark were called inactive.
Assays:
Assay in all cases: log2 fold change, soluble protein after heating vs DMSO (PISA); higher = thermal stabilisation; K562 lysate, 10 uM; active = over 0.2 and 3.5 SD of the protein, either way, in both replicates (recomputed)
Tubastatin A = compound: CN1CCc2c(c3ccccc3n2Cc2ccc(C(=O)NO)cc2)C1 [Tubastatin A]
How it was run: (§1)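 K562 pellets were dounce-homogenised in PBS pH 7.4 containing 1 mM MgCl2, and the crude extract, at 1 mg/mL protein, was exposed to 10 μM compound for 30 min. Aliquots were heated for 3 min across 48°C-58°C, pooled, brought to 0.5% NP-40 at 4°C and spun at 21,000xg for 90 min, with the supernatant taken as soluble protein. TMTpro 16plex LC-MS/MS with equalised channel sums quantified that protein. Values are log-two fold changes in thermal stability relative to solvent controls, taken from duplicates.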

[1] = compound: CNC(=O)C1=CC=CC=C1NC2=NC(=NC=C2Cl)NC3=C(C=C(C=C3)N4CCOCC4)OC
How it was run: as §1

[2] = compound: CNc1nc(-c2ccc3c(N)n[nH]c3c2)cc(N2C[C@@H](C(=O)NC3CCCCC3)CC[C@H]2C)n1
How it was run: as §1

alisertib = compound: COc1cc(Nc2ncc3c(n2)-c2ccc(Cl)cc2C(c2c(F)cccc2OC)=NC3)ccc1C(=O)O [alisertib]
How it was run: as §1

[3] = compound: COc1cc2nc(-c3cc(F)ccc3O)nc(N[C@@H]3CNC[C@H]3C(C)(C)O)c2cc1OC
How it was run: as §1

gefitinib = compound: COc1cc2ncnc(Nc3ccc(F)c(Cl)c3)c2cc1OCCCN1CCOCC1 [gefitinib]
How it was run: as §1

lapatinib = compound: CS(=O)(=O)CCNCc1ccc(-c2ccc3ncnc(Nc4ccc(OCc5cccc(F)c5)c(Cl)c4)c3c2)o1 [lapatinib]
How it was run: as §1

crizotinib = compound: C[C@@H](Oc1cc(-c2cnn(C3CCNCC3)c2)cnc1N)c1c(Cl)ccc(F)c1Cl [crizotinib]
How it was run: as §1

duvelisib = compound: C[C@H](Nc1ncnc2nc[nH]c12)c1cc2cccc(Cl)c2c(=O)n1-c1ccccc1 [duvelisib]
How it was run: as §1

doramapimod = compound: Cc1ccc(-n2nc(C(C)(C)C)cc2NC(=O)Nc2ccc(OCCN3CCOCC3)c3ccccc23)cc1 [doramapimod]
How it was run: as §1

alvocidib = compound: CN1CC[C@H](c2c(O)cc(O)c3c(=O)cc(-c4ccccc4Cl)oc23)[C@H](O)C1 [alvocidib]
How it was run: as §1

pictilisib = compound: CS(=O)(=O)N1CCN(Cc2cc3nc(-c4cccc5[nH]ncc45)nc(N4CCOCC4)c3s2)CC1 [pictilisib]
How it was run: as §1

[4] = compound: C[C@H](C1=CC=C(C=C1)C(=O)NC2=C3C=CNC3=NC=C2)N
How it was run: as §1

gandotinib = compound: Cc1cc(Nc2cc(CN3CCOCC3)c3nc(C)c(Cc4ccc(Cl)cc4F)n3n2)n[nH]1 [gandotinib]
How it was run: as §1

bafetinib = compound: Cc1ccc(NC(=O)c2ccc(CN3CC[C@H](N(C)C)C3)c(C(F)(F)F)c2)cc1Nc1nccc(-c2cncnc2)n1 [bafetinib]
How it was run: as §1

[5] = compound: Cc1cccc(CC(=O)N2CCc3c2ccc(-c2cn(C)c4ncnc(N)c24)c3F)n1
How it was run: as §1

defactinib = compound: CNC(=O)c1ccc(Nc2ncc(C(F)(F)F)c(NCc3nccnc3N(C)S(C)(=O)=O)n2)cc1 [defactinib]
How it was run: as §1

encorafenib = compound: COC(=O)N[C@@H](C)CNc1nccc(-c2cn(C(C)C)nc2-c2cc(Cl)cc(NS(C)(=O)=O)c2F)n1 [encorafenib]
How it was run: as §1

[6] = compound: COC(=O)[C@H](CCSC)NC(=O)C1=C(C=C(C=C1)NC[C@H](CS)N)C2=CC=CC=C2
How it was run: as §1

tozasertib = compound: Cc1cc(Nc2cc(N3CCN(C)CC3)nc(Sc3ccc(NC(=O)C4CC4)cc3)n2)n[nH]1 [tozasertib]
How it was run: as §1

UniProt Q9H6S3, sequence (Q9H6S3 whole entry, looked up): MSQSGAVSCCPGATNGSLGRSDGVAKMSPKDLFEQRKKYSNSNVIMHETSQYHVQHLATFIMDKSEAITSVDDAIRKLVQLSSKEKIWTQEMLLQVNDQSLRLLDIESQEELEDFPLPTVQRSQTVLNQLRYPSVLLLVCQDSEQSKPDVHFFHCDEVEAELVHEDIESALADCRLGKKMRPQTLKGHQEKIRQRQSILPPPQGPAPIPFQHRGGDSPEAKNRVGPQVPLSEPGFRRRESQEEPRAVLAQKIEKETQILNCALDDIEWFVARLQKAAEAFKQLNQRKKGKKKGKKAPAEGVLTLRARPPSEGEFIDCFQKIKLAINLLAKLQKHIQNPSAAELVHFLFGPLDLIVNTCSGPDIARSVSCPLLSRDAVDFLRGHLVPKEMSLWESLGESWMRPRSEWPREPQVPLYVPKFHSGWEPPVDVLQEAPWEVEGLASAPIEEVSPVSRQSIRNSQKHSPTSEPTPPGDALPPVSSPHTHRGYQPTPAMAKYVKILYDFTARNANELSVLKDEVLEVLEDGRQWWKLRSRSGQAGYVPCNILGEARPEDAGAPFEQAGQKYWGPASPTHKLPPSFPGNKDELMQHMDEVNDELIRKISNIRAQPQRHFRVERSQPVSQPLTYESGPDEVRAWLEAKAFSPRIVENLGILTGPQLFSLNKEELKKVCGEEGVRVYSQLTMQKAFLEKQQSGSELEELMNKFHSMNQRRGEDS
UniProt P11171, sequence (P11171 whole entry, looked up): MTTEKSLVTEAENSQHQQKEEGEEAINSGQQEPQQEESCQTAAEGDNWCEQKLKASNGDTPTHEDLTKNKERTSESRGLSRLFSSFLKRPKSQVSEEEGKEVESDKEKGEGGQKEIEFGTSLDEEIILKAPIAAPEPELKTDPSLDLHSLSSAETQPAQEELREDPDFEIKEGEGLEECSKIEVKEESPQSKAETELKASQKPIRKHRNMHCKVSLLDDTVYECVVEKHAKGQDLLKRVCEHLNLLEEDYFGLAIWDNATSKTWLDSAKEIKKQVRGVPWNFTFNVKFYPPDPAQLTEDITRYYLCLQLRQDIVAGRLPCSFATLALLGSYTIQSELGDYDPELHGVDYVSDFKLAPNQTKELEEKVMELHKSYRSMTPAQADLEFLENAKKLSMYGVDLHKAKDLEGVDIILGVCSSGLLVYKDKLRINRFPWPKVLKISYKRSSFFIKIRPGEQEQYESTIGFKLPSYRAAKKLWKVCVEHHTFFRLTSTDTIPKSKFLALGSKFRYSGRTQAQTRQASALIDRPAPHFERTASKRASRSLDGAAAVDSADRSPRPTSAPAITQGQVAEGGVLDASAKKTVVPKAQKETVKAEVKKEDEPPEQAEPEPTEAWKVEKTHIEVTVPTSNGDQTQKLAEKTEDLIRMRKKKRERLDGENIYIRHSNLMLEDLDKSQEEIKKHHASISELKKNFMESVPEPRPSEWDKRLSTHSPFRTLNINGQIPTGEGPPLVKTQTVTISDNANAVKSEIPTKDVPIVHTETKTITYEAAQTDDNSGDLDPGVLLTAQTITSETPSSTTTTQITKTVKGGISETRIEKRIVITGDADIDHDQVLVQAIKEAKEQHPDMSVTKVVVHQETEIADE
UniProt Q9HCG7, sequence (Q9HCG7 whole entry, looked up): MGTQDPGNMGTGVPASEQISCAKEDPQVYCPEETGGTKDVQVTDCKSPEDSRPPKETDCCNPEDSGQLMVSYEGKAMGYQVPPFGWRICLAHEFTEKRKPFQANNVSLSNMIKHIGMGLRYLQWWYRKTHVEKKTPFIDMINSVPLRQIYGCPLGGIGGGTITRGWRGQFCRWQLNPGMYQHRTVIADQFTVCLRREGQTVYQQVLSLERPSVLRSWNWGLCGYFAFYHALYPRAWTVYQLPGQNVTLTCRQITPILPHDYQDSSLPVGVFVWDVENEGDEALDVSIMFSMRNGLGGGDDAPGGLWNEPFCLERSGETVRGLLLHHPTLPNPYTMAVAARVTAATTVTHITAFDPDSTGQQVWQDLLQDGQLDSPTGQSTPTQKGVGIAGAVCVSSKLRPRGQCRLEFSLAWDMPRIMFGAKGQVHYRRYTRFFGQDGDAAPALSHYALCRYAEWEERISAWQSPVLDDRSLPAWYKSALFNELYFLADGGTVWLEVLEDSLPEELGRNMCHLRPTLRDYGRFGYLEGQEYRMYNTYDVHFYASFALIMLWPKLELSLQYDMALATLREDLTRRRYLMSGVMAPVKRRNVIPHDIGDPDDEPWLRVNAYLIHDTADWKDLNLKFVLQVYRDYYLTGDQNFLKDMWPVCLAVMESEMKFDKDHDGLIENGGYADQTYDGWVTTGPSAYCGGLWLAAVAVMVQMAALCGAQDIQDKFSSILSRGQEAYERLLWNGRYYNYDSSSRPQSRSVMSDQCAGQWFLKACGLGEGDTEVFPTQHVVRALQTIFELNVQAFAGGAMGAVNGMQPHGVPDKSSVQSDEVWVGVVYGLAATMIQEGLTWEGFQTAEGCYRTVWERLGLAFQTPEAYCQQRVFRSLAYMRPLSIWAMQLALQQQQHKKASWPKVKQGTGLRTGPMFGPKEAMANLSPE
UniProt Q9H8W3, sequence (Q9H8W3 whole entry, looked up): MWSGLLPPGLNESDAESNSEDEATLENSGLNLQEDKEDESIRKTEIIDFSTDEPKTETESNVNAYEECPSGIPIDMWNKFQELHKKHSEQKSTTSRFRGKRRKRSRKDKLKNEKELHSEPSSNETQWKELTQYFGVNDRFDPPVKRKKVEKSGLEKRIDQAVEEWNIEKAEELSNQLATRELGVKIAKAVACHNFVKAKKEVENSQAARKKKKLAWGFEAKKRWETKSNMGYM
UniProt P28676, sequence (P28676 whole entry, looked up): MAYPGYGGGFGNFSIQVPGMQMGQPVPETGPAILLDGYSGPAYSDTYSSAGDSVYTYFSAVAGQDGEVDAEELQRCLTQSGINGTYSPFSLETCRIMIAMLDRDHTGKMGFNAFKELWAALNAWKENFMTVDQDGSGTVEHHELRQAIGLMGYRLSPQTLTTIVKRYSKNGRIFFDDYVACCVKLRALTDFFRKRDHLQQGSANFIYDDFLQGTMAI
UniProt Q96PY5, sequence (Q96PY5 whole entry, looked up): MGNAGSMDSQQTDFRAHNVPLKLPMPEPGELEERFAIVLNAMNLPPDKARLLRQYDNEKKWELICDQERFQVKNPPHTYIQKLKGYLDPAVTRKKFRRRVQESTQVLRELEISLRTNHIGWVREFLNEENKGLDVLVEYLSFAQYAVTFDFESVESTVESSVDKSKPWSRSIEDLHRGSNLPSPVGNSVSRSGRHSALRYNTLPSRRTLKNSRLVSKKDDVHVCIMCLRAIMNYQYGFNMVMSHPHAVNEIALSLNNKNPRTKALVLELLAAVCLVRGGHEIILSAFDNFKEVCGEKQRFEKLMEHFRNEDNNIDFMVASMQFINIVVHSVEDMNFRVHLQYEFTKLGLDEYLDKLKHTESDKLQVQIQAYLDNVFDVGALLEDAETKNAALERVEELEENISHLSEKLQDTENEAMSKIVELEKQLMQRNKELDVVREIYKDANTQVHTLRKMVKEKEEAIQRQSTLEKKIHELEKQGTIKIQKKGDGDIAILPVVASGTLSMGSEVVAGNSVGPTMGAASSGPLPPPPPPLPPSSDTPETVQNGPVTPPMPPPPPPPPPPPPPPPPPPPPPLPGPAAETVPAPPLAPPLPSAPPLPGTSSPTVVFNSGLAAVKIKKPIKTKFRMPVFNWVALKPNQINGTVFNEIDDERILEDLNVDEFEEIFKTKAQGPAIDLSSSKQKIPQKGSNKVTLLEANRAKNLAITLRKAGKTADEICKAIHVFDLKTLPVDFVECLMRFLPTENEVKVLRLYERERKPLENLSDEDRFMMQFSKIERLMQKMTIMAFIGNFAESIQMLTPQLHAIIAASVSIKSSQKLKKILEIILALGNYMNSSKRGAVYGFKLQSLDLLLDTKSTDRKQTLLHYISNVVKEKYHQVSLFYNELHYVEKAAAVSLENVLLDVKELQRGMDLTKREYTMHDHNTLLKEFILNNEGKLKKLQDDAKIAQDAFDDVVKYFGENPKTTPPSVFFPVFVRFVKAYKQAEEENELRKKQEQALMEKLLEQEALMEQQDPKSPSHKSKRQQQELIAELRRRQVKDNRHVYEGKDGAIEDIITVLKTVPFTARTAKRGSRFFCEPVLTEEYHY
UniProt Q9UI10, sequence (Q9UI10 whole entry, looked up): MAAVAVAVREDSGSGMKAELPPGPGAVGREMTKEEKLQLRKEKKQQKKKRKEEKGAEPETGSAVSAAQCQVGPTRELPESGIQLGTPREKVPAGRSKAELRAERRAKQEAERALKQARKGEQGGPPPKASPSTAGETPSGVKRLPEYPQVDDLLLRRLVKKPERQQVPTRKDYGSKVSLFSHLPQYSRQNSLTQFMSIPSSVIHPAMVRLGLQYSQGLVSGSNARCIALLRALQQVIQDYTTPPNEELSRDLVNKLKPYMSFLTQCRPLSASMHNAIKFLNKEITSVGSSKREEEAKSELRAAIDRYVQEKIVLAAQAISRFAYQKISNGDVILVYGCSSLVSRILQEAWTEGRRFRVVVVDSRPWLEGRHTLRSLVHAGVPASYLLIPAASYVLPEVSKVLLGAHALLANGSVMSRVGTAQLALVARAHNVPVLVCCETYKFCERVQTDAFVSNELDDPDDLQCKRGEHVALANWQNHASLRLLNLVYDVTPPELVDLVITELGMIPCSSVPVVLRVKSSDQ
UniProt Q8TF64, sequence (Q8TF64 whole entry, looked up): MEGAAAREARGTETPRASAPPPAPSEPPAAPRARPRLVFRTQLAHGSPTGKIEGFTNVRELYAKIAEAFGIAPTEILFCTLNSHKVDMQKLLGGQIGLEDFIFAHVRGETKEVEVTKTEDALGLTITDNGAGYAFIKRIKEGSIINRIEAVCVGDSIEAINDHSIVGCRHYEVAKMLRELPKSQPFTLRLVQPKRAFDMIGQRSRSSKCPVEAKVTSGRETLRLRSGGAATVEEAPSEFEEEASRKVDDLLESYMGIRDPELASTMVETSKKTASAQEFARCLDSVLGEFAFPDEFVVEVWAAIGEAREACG
UniProt Q9UKR5, sequence (Q9UKR5 whole entry, looked up): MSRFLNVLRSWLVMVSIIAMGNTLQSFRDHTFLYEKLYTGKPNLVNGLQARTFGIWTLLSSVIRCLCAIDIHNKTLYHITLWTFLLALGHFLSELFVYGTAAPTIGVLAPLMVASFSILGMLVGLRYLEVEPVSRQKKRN

| Target | log2 fold change (Tubastatin A) | log2 fold change [1] | log2 fold change [2] | log2 fold change (alisertib) | log2 fold change [3] | log2 fold change (gefitinib) | log2 fold change (lapatinib) | log2 fold change (crizotinib) | log2 fold change (duvelisib) | log2 fold change (doramapimod) | log2 fold change (alvocidib) | log2 fold change (pictilisib) | log2 fold change [4] | log2 fold change (gandotinib) | log2 fold change (bafetinib) | log2 fold change [5] | log2 fold change (defactinib) | log2 fold change (encorafenib) | log2 fold change [6] | log2 fold change (tozasertib) |
| --- | --- | --- | --- | --- | --- | --- | --- | --- | --- | --- | --- | --- | --- | --- | --- | --- | --- | --- | --- | --- |
| FMNL2 isoform 3 (UniProt Q96PY5) | 0.108 | 0.011 | 0.044 | 0.073 | 0.119 | 0.241 | -0.077 | -0.17 | -0.085 | 0.091 | – | – | – | – | – | – | – | – | – | – |
| EPN2 (UniProt I3L356) | – | – | – | -0.253 | -0.02 | 0.321 | 0.014 | – | – | – | -0.108 | -0.054 | -0.361 | 0.081 | 0.031 | 0.146 | – | – | – | – |
| EIF3I (UniProt Q5TFK1) | – | – | – | 0.159 | 0.613 | 0.233 | -0.063 | – | – | – | 0.053 | – | 0.137 | 0.052 | – | 0.112 | – | – | – | – |
| FBXO45 (UniProt P0C2W1) | -0.162 | -0.035 | – | 0.003 | 0.02 | -0.002 | -0.067 | -0.123 | – | 0.017 | -0.047 | -0.034 | -0.081 | -0.031 | -0.272 | 0.091 | -0.009 | -0.062 | -0.035 | 0.115 |
| EPB41 isoform 4 (UniProt P11171) | 0.012 | -0.089 | – | -0.09 | -0.153 | -0.096 | 0.014 | -0.038 | – | 0.046 | -0.014 | – | 0.012 | -0.004 | – | -0.024 | – | – | – | – |
| FOXL2 (UniProt P58012) | -0.049 | 0.031 | 0.005 | – | 0.015 | – | -0.25 | – | 0.094 | – | – | 0.091 | – | – | -0.703 (active) | – | – | 0.079 | 0.138 | -0.092 |
| FOXJ2 (UniProt Q9P0K8) | -0.114 | 0.021 | 0.053 | -0.308 | – | 0.057 | – | – | 0.039 | – | 0.006 | 0.043 | -0.037 | 0.044 | -0.224 | 0.056 | – | -0.081 | 0.022 | 0.127 |
| FAM204A (UniProt Q9H8W3) | -0.036 | 0.018 | – | – | – | – | – | -0.053 | – | 0.154 | -0.139 | – | 0.412 | 0.045 | – | -0.077 | 0.146 | – | – | – |
| DST isoform 3 (UniProt Q03001) | – | -0.061 | – | – | – | – | – | – | – | – | 0.386 | 0.049 | 1.39 (active) | -0.243 | -0.118 | -0.224 | – | 0.008 | -0.004 | -0.056 |
| FTSJ1 isoform 2 (UniProt Q9UET6) | – | – | – | – | -0.016 | – | 0.013 | – | – | – | 0.015 | – | -0.129 | 0.077 | – | 0.079 | 0.028 | -0.027 | 0.047 | -0.175 |
| GBA2 (UniProt Q9HCG7) | -0.032 | 0.073 | -0.098 | -0.004 | 0.013 | 0.2 | -0.062 | 0.014 | 0.06 | 0.055 | -0.046 | -0.012 | -0.094 | -0.009 | -0.199 | 0.054 | – | -0.052 | 0.079 | -0.138 |
| FAM111A (UniProt Q96PZ2) | -0.083 | 0.022 | -0.119 | – | -0.091 | – | 0.223 | -0.01 | 0.03 | -0.163 | – | – | – | – | – | – | 0.053 | -0.074 | -0.11 | -0.02 |
| GDE1 (UniProt Q9NZC3) | -0.047 | 0.014 | 0.024 | – | -0.038 | – | -0.016 | -0.005 | 0.049 | -0.017 | 0.307 | 0.114 | 0.842 (active) | -0.434 (active) | -0.041 | -0.409 (active) | – | -0.045 | -0.02 | 0.157 |
| DUSP22 isoform 2 (UniProt Q9NRW4) | -0.079 | -0.066 | 0.043 | 0.18 | -0.11 | -0.101 | 0.031 | – | 0.038 | – | 0.034 | -0.082 | -0.058 | 0.03 | 0.018 | 0.037 | -0.085 | – | – | – |
| GAA (UniProt P10253) | 0.098 | -0.047 | – | -0.117 | 0.089 | -0.043 | 0.083 | -0.098 | – | -0.099 | -0.006 | 0.034 | -0.018 | 0.04 | 0.081 | -0.04 | -0.513 (active) | 0.097 | -0.15 | -0.027 |
| EIF2AK3 (UniProt Q9NZJ5) | -0.369 | 0.28 | 0.104 | -0.128 | -0.197 | 0.001 | 0.3 | – | -0.122 | – | 0.281 | – | -0.051 | -0.212 | – | 1.48 (active) | – | – | – | – |
| GIPC3 (UniProt Q8TF64) | -0.071 | 0.055 | -0.157 | -0.194 | 0.008 | 0.073 | 0.157 | -0.103 | 0.05 | 0 | -0.108 | -0.055 | -0.033 | 0.124 | -0.035 | 0.083 | – | 0.028 | 0.05 | -0.097 |
| EIF2B4 (UniProt Q9UI10) | 0.006 | -0.004 | -0.058 | -0.039 | -0.008 | 0.074 | -0.003 | -0.057 | -0.032 | -0.019 | – | 0.038 | – | – | -0.04 | – | 0.03 | 0.114 | -0.1 | -0.314 (active) |
| ERG28 (UniProt Q9UKR5) | – | – | -0.037 | – | -0.024 | – | 0.008 | – | 0.014 | – | 0.304 | 0.049 | 0.593 (active) | -0.349 | 0.041 | -0.392 | – | 0.055 | -0.062 | -0.11 |
| GCA (UniProt P28676) | – | -0.035 | – | -0.038 | -0.253 | -0.197 | 0.016 | – | – | – | -0.016 | – | -0.091 | -0.073 | – | 0.057 | – | – | – | – |
| DYRK1A isoform 2 (UniProt Q13627) | 0.023 | 0.148 | – | – | – | – | – | -0.071 | – | 0.092 | 0.225 | -0.166 | -0.171 | 0.014 | 0.145 | 0.034 | – | – | – | – |
| GART (UniProt C9JZG2) | 0.018 | – | – | 0.121 | -0.056 | 0.281 | -0.131 | -0.245 | – | 0.166 | -0.071 | 0.019 | -0.371 | 0.02 | 0.026 | 0.19 | – | 0.038 | 0.088 | 0.037 |
| EPS8L2 (UniProt Q9H6S3) | 0.078 | -0.016 | 0.031 | 0.01 | -0.036 | -0.149 | 0.044 | -0.012 | -0.086 | -0.046 | -0.009 | -0.03 | -0.068 | 0.061 | -0.101 | 0.207 | – | 0.096 | -0.037 | -0.258 |
| FNDC3A (UniProt Q9Y2H6) | -0.237 | 0.014 | – | -0.141 | – | -0.214 | – | 0.036 | – | 0.143 | -0.017 | – | -0.808 (active) | 0.42 | – | 0.126 | – | – | – | – |
| DTL (UniProt Q9NZJ0) | -0.072 | -0.003 | -0.092 | -0.038 | – | 0.043 | – | -0.035 | 0.174 | 0.064 | -0.008 | -0.026 | 0.059 | -0.053 | -0.099 | 0.006 | 0.071 | – | – | – |
| EVI5L isoform 2 (UniProt Q96CN4) | – | – | – | – | – | – | – | – | – | – | -0.293 | – | 0.022 | 0.062 | – | 0.049 | – | – | – | – |
